Data published in PubChem BioAssay (EPA / NIEHS).
Active and inactive are the calls of the source. Rule for the calls: active = hit-call score of the fitted dose curve at least 0.9, where 1 is the maximum; inactive = score below 0.9.

Experiment: BSK_3C_VCAM1: BioMAP Diversity Plus: 3C Assay for Vascular cell adhesion molecule 1 (VCAM1) Biomarker Activity (AID 2282999)
Settings: BioMAP 3C HUVEC, VCAM1 ELISA, cytokine-stimulated; actives raise or lower the signal
Method: BSK_3C is a cell-based, multiplexed-readout assay that uses umbilical vein endothelium, a human vascular primary cell, with measurements taken at 24 hours after chemical dosing in a 96-well plate.BSK_3C_VCAM1 is an assay component measured in the BSK_3C assay. It measures VCAM-1 antibody related to regulation of gene expression using ELISA technology.Data from the assay component BSK_3C_VCAM1 was analyzed into 1 assay endpoint. This assay endpoint, BSK_3C_VCAM1, was analyzed with bidirectional fitting relative to DMSO as the negative control and baseline of activity. Using a type of binding reporter, gain or loss-of-signal activity can be used to understand changes in the signaling as they relate to the gene VCAM1. Furthermore, this assay endpoint can be referred to as a primary readout, because this assay has produced multiple assay endpoints where this one serves a signaling function. To generalize the intended target to other relatable targets, this assay endpoint is annotated to the cell adhesion molecules intended target family, where the subfamily is Immunoglobulin CAM.
The levels of cell surface (or secreted, indicated by the prefix "s") biomarker endpoints were measured by ELISA. Overt cytotoxicity to cells in confluent adherent cultures (all systems other than the BT system) was assessed by measuring total protein levels using sulforhodamine B (SRB) staining in parallel cultures at the time of biomarker measurements, indicated as SRB endpoints. For proliferation assays for adherent cell types, individual cell types are cultured at sub-confluence and relative cell numbers quantified by SRB staining at time points optimized for each system (48 h: 3C and CASM3C systems; 72 h: BT and HDF3CGF systems; 96 h: SAg system). SRB was performed by staining cells with 0.1% SRB after fixation with 10% TCA and reading wells at 560 nm.Viability and proliferation of PBMC (T cells) was quantified by Alamar Blue reduction for the SAg and BT systems. For PBMC viability (referred to as PBMC Cytotoxicity within the assay endpoint names), cells were plated (75,000/well in a 96-well plate) and then chemical samples added for 1 h before addition of activators, SEB and TSST-1 (20 ng/mL final concentration each). Cells were incubated for 90 h. Then, Alamar Blue (20 uL/well) (Invitrogen, Cat DAL1100) was added for 6 h, and the plates were read with a fluorescence microplate reader at 546/580 nm (excitation/emission). For PBMC proliferation, cells were plated and activated as above but incubated for only 16 h prior to addition of Alamar Blue. Plates were read after 6 h.

Row | Compound | outcome | AC50
1 | O=c1[nH]c2ccc(S(=O)CCN3CCC(Cc4ccc(F)cc4)CC3)cc2o1 (stereo not given) | inactive | 
2 | CN(C)c1ccc(Cc2ccc(N(C)C)cc2)cc1 | inactive | 
3 | COc1ccc2sc(C(=O)Nc3nnn[nH]3)c(OC(C)C)c2c1 |  | 23.7 µM (active)
4 | CC(C)CCO | inactive | 
5 | O=C(O)CC(O)C(=O)O (stereo not given) | inactive | 
6 | Nc1ccc(Nc2ccccc2)cc1 |  | 4.54 µM (active)
7 | CC[C@H]1OC(=O)[C@H](C)[C@@H](O[C@H]2C[C@@](C)(OC)[C@@H](O)[C@H](C)O2)[C@H](C)[C@@H](O[C@@H]2O[C@H](C)C[C@H](N(C)C)[C@H]2O)[C@](C)(O)C[C@@H](C)C(=O)[C@H](C)[C@@H](O)[C@]1(C)O | inactive | 
8 | Fc1ccccc1[C@@H](F)COC1CCC(Nc2ncnc3[nH]ncc23)CC1 (stereo not given in full) | inactive | 
9 | CC(C)=CCCC(C)=CC=O | inactive | 
10 | CNS(=O)(=O)c1cc(C(=O)N2CCC(CCN3C4CCC3CC(n3c(C)nc5ccccc53)C4)(c3cccc(F)c3)CC2)c(Cl)cc1F (stereo not given) |  | 13.5 µM (active)
11 | CC1(C)C(=O)N(Br)C(=O)N1Br | inactive | 
12 | CCOC(=O)c1ccc(C2CCC(NC[C@H](O)COc3ccc(O)c(NS(C)(=O)=O)c3)CC2)cc1 (stereo not given in full) |  | 30.5 µM (active)
13 | O=C(O)c1cccc(Oc2ccccc2)c1 | inactive | 
14 | CCCCCCCCCCCCc1ccccc1 | inactive | 
15 | CCOc1cccc(-n2cc(C(=O)N3CCN(c4cc(C(=O)O)c5ccccc5c4)CC3)nc2-c2ccc(C)cc2)c1 |  | 27.9 µM (active)
16 | Oc1ccc2c(c1)-c1ccccc1C2 | inactive | 
17 | O=C(OC[C@H]1O[C@@H](OC(=O)c2cc(O)c(O)c(OC(=O)c3cc(O)c(O)c(O)c3)c2)[C@H](OC(=O)c2cc(O)c(O)c(OC(=O)c3cc(O)c(O)c(O)c3)c2)[C@@H](OC(=O)c2cc(O)c(O)c(OC(=O)c3cc(O)c(O)c(O)c3)c2)[C@@H]1OC(=O)c1cc(O)c(O)c(OC(=O)c2cc(O)c(O)c(O)c2)c1)c1cc(O)c(O)c(OC(=O)c2cc(O)c(O)c(O)c2)c1 |  | 11.2 µM (active)
18 | C=CCCCCCCCCC(=O)O | inactive | 
19 | CC(O)CN(CCN(CC(C)O)CC(C)O)CC(C)O (stereo not given) | inactive | 
20 | COc1ccc(-n2nc(C(F)F)cc2-c2ccc(S(C)=O)cc2)cc1 (stereo not given) | inactive | 

Row | Compound | outcome | AC50
21 | C1N2CN3CN1CN(C2)C3 | inactive | 
22 | CC(C)(O)c1coc(S(=O)(=O)NC(=O)Nc2c3c(cc4c2CCC4)CCC3)c1 | inactive | 
23 | O=C1CCC(N2C(=O)c3ccccc3C2=O)C(=O)N1 (stereo not given) | inactive | 
24 | CCOCCO | inactive | 
25 | CC(C)c1cccc(C(C)C)c1N1C(=O)c2ccc(O)cc2C1=O |  | 16.7 µM (active)
26 | Cc1c(-c2cccnc2)c2ccccc2n1CCCCC(=O)O | inactive | 
27 | CC(C)CCCCCCCOC(=O)CCCCC(=O)OCCCCCCCC(C)C | inactive | 
28 | CC(C)=CCC/C(C)=C/CO | inactive | 
29 | NC(=O)NO | inactive | 
30 | Nc1nc2ncc(CNc3ccc(C(=O)N[C@@H](CCC(=O)O)C(=O)O)cc3)nc2c(=O)[nH]1 | inactive | 
31 | CC(C)CC(C)(O)C#CC(C)(O)CC(C)C (stereo not given) | inactive | 
32 | CCCCC(CC)COC(=O)c1ccc(C(=O)OCC(CC)CCCC)cc1 (stereo not given) | inactive | 
33 | Cc1[nH]cnc1C[C@H]1CCc2c(C)c3ccccc3n2C1=O | inactive | 
34 | CCOC(=O)COc1ccc2c(c1)CC(NCC(O)c1cccc(Cl)c1)CC2 (stereo not given) |  | 27.5 µM (active)
35 | Cn1c(=O)cc(Oc2ccc(F)cc2F)c2cnc(NCC(C)(C)O)nc21 | inactive | 
36 | On1ccccc1=S |  | 24.7 µM (active)
37 | CCCN(C1CCN(C(=O)C2CCNCC2)CC1)[C@@H]1CCc2ccc(OC)cc2C1 | inactive | 
38 | CCCCCCc1ccc(O)cc1O |  | 34.3 µM (active)
39 | Cc1ccc(N)cc1O | inactive | 
40 | CC(=O)OCCC(C)C | inactive | 
